Results: PubChem BioAssay (NCI)
The panel holds about 79,000 compounds, 15% with a hit somewhere; the sample as a whole holds those more often. Calls of active or inactive are those of the source. No stated cut-off is given here; in the data, active means growth inhibition above about 70%; inactive means the rest.

Experiment: NCI Yeast Anticancer Drug Screen. Data for the wt1 strain (AID 149);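 further: 0% = growth of vehicle-treated wt1 cultures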
Conditions: S. cerevisiae wt1 strain (SPY 50644) growth inhibition, hits give high values
Method: Growth inhibition of yeast strains with defined genetic alterations is measured as a screen for potential anti-cancer activity. Selected strains with alterations in DNA damage repair or cell cycle control were exposed to compounds and growth inhibition was measured relative to vehicle treated controls. The strain used in this assay is wt1

Measured: growth inhibition

O=c1[nH]c(=O)n(CCCO)cc1F
inactive: at 1.2 µM -32% | at 3.7 µM 0% | at 11.0 µM -9% | at 33.0 µM 4% | at 100.0 µM -4%

O=C1C=CC(=O)N1c1ccc(Br)cc1Cl
active: at 1.2 µM 95% | at 3.7 µM 101% | at 11.0 µM 99% | at 33.0 µM 99% | at 100.0 µM 98%

CCN(CC)c1ccc(N=Nc2cc(S(=O)(=O)O)ccc2O)c(O)c1
inactive: at 1.2 µM 8% | at 3.7 µM 15% | at 11.0 µM 20% | at 33.0 µM 29% | at 100.0 µM 51%

O=S(=O)(Oc1c(Cl)cc(Cl)cc1Cl)c1ccccc1
inactive: at 1.2 µM -4% | at 3.7 µM -7% | at 11.0 µM -9% | at 33.0 µM -11% | at 100.0 µM -5%

CCCCCCCCCCCCCCCCCN
inactive: at 1.2 µM -23% | at 3.7 µM -25% | at 11.0 µM -5%
active: at 33.0 µM 90% | at 100.0 µM 94%

CC(C)(C(=O)NN)c1ccccc1
inactive: at 1.2 µM 2% | at 3.7 µM 9% | at 11.0 µM 34% | at 33.0 µM 52%
active: at 100.0 µM 78%

Oc1ccc(Br)cc1C=Nc1cccc(C(F)(F)F)c1
inactive: at 1.2 µM -2% | at 3.7 µM -7% | at 11.0 µM 9%
active: at 33.0 µM 91% | at 100.0 µM 97%

Cc1ccc(SSc2ccc(C)cc2[N+](=O)[O-])c([N+](=O)[O-])c1
inactive: at 1.2 µM -2% | at 3.7 µM 4% | at 11.0 µM 16% | at 33.0 µM 50%
active: at 100.0 µM 83%
